The full data set covers some 7,900 targets. This sample favours those with a hit. About 0.6% of all pairs of compound and target were hits. Unmarked numbers belong to inactive results.
Assays:
Assay in all cases: log2 fold change, soluble protein after heating vs DMSO (PISA); higher = thermal stabilisation; K562 cells, 10 uM, 30 min; active = over 0.2 and 3.5 SD of the protein, either way, in both replicates (recomputed)
[1] = compound: C1COCCN1CCN2C3=CC=CC=C3N=C2NC(=O)C4=CC(=CC=C4)[N+](=O)[O-] [IRAK-1-4 Inhibitor I]
In short: (§1)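 For each measurement, 10 μM compound was applied for 30 min to K562 cells at 2×10^6 cells/mL. Aliquots were heated for 3 min across 48°C-58°C, pooled, and extracted in PBS with 0.5% NP-40 at 4°C; the supernatant after 21,000xg for 90 min was soluble protein. This was quantified by TMTpro 16plex LC-MS/MS with channel sums equalised, and thermal stability was reported relative to control samples from duplicates, on a log2 fold-change scale.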

[2] = compound: C=CC(=O)N1CCC[C@@H](n2nc(-c3ccc(Oc4ccccc4)cc3)c3c(N)ncnc32)C1 [ibrutinib]
In short: as §1

[3] = compound: CC(=O)c1cnc2ccc(-c3cc(Cl)c(O)c(Cl)c3)nc2c1N[C@H]1CC[C@H](CN(C)C)CC1
In short: as §1

[4] = compound: CC(C)(C)Cn1c(N)nc2ccc(-c3[nH]c(C(C)(C)C)nc3-c3ccc(F)cc3)nc21 [ralimetinib]
In short: as §1

[5] = compound: CC(C)(O)CC(=O)NCCn1ccc2ncnc(Nc3ccc(Oc4cccc(C(F)(F)F)c4)c(Cl)c3)c21
In short: as §1

[6] = compound: CC(C)C1=C2N=C(C=C(N2N=C1)NCC3=CC=CC=C3)NCCCCCCN
In short: as §1

[7] = compound: CC(C)C[C@@H](C=O)NC(=O)[C@H](CC(C)C)NC(=O)[C@H](CC(C)C)NC(=O)OCc1ccccc1
In short: as §1

[8] = compound: CC(C)N(C[C@H]1O[C@@H](n2cnc3c(N)ncnc32)[C@H](O)[C@@H]1O)[C@H]1C[C@@H](CCc2nc3cc(C(C)(C)C)ccc3[nH]2)C1 [pinometostat]
In short: as §1

[9] = compound: CC1=C(C(CC(=O)N1)C2=CC=C(C=C2)C(F)(F)F)C(=O)NC3=C(C=C4C(=C3)C=NN4)F
In short: as §1

[10] = compound: CC1=C(C2=C(C=C1)C(=O)C3=CC=CC=C3N2CCCN)C
In short: as §1

Chain of UniProt Q96DX7 (Q96DX7 whole entry, looked up): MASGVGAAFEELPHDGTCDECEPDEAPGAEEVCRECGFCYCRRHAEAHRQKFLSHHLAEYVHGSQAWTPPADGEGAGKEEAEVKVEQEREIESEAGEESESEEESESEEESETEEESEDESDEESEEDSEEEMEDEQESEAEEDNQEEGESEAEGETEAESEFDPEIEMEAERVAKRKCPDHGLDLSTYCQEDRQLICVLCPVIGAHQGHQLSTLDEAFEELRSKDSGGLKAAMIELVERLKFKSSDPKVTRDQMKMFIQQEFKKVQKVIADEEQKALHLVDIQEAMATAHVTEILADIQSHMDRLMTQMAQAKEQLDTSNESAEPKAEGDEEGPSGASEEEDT
Chain of UniProt Q9H3M7 (Q9H3M7 whole entry, looked up): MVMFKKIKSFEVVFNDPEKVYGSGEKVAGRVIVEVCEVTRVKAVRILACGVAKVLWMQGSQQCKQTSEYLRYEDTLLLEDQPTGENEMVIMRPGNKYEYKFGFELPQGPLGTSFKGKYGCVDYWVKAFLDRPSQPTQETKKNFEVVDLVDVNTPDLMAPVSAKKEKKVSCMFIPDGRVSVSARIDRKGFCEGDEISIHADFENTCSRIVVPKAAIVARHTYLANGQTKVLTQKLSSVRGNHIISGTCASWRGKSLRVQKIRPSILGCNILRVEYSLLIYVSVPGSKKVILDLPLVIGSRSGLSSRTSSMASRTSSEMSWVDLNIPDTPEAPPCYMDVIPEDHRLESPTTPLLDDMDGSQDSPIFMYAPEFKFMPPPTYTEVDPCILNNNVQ
Chain of UniProt Q9NUM4 (Q9NUM4 whole entry, looked up): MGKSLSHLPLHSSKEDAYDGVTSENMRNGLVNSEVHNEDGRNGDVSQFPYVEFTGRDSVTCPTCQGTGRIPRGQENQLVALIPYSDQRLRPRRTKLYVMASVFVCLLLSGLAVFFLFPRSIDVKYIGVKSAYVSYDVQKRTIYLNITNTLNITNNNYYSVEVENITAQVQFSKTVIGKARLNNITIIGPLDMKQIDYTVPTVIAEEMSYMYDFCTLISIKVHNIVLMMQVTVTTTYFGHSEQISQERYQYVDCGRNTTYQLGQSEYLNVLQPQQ
Chain of UniProt Q8IWA0 (Q8IWA0 whole entry, looked up): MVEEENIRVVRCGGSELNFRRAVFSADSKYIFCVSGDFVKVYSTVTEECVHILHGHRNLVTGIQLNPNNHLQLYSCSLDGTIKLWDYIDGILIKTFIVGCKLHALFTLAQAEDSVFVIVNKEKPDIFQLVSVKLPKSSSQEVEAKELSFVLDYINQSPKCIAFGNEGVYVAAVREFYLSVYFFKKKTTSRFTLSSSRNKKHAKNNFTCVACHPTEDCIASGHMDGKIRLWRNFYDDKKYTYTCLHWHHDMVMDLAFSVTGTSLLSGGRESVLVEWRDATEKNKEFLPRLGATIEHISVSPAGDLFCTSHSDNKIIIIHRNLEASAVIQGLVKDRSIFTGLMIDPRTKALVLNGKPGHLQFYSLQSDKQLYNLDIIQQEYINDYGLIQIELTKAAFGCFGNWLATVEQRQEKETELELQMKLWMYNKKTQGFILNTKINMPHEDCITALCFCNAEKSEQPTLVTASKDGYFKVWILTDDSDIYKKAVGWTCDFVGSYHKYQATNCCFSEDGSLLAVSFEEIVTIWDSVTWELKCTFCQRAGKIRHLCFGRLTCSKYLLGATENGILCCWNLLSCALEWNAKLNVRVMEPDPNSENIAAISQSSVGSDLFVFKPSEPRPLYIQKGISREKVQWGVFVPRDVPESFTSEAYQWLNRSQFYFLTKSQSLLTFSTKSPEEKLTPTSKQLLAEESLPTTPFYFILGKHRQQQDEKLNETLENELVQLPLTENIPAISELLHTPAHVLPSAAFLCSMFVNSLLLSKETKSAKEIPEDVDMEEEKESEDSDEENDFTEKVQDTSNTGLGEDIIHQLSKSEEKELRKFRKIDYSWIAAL
Chain of UniProt Q9BQB6 (Q9BQB6 whole entry, looked up): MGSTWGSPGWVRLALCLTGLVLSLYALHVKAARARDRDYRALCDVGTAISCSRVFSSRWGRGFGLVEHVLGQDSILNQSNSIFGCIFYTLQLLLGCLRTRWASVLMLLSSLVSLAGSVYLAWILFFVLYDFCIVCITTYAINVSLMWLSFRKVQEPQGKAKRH
Chain of UniProt Q9NX01 (Q9NX01 whole entry, looked up): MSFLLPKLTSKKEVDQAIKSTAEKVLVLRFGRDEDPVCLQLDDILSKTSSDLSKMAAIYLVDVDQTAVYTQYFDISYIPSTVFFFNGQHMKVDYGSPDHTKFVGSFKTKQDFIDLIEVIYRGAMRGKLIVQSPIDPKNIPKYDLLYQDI
Chain of UniProt Q9NQ34 (Q9NQ34 whole entry, looked up): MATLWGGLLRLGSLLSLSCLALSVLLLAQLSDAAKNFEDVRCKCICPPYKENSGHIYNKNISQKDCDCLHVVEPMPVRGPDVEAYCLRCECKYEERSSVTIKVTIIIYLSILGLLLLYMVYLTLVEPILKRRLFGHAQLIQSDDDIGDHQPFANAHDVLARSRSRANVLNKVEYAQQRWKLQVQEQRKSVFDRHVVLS
Chain of UniProt Q7Z3V4 (Q7Z3V4 whole entry, looked up): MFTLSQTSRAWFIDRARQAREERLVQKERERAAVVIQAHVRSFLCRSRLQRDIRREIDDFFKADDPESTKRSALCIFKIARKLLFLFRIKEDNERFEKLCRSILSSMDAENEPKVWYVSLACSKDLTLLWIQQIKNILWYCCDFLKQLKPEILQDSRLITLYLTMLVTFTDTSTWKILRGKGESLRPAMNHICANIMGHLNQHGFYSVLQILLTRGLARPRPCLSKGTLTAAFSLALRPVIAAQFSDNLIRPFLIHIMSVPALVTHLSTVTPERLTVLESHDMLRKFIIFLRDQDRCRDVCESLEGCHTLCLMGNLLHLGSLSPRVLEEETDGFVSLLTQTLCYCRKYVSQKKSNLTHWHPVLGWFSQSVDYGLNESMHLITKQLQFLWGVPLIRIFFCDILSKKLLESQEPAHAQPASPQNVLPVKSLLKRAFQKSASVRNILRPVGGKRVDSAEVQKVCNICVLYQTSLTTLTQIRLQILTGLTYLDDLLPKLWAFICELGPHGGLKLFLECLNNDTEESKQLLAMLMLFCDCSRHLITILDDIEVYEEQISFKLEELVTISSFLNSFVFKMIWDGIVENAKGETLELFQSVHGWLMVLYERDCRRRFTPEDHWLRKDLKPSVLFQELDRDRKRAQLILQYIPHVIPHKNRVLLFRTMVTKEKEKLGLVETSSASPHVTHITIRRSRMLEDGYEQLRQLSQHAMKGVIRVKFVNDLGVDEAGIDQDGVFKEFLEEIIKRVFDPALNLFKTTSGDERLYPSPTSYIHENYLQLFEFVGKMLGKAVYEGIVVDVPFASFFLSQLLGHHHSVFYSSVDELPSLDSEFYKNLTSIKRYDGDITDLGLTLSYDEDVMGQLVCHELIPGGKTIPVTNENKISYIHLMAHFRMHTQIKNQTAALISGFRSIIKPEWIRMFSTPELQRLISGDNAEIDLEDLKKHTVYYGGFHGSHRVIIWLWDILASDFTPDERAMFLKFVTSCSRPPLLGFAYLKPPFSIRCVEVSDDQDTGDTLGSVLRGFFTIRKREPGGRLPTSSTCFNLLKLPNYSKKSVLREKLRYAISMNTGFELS
Chain of UniProt Q9NVA4 (Q9NVA4 whole entry, looked up): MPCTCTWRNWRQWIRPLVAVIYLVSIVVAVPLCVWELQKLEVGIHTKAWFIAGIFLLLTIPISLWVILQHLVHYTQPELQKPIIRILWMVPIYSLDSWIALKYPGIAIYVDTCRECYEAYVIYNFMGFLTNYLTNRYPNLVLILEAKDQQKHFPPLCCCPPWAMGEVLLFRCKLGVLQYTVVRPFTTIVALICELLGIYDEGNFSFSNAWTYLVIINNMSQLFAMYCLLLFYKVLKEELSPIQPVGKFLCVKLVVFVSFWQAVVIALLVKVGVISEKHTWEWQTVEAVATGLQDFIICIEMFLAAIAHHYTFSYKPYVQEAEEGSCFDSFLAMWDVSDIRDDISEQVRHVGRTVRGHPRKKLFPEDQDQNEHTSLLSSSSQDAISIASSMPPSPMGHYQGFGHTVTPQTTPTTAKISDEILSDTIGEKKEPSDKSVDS
Chain of UniProt O60701 (O60701 whole entry, looked up): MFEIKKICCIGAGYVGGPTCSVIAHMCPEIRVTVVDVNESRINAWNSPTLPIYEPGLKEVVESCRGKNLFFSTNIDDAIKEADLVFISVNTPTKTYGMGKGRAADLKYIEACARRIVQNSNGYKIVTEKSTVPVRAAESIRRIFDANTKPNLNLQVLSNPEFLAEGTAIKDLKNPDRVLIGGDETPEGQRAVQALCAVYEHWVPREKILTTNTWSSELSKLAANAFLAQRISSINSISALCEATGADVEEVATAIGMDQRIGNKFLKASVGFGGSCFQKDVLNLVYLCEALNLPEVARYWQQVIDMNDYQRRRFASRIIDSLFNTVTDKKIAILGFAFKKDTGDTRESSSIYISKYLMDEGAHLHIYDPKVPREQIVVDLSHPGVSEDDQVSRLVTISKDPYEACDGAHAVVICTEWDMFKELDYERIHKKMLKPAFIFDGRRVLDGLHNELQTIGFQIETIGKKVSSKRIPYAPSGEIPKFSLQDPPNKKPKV
Chain of UniProt Q8TBZ6 (Q8TBZ6 whole entry, looked up): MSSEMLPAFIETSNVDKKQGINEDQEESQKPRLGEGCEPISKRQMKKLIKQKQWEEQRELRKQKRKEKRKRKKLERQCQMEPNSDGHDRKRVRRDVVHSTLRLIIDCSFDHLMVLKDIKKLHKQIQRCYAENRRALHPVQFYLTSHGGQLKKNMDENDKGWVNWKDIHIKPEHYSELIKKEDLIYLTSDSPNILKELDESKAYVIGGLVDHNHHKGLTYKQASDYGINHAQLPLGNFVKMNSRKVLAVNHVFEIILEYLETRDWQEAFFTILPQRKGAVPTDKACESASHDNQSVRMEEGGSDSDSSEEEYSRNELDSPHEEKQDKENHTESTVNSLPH
Chain of UniProt A6NIH7 (A6NIH7 whole entry, looked up): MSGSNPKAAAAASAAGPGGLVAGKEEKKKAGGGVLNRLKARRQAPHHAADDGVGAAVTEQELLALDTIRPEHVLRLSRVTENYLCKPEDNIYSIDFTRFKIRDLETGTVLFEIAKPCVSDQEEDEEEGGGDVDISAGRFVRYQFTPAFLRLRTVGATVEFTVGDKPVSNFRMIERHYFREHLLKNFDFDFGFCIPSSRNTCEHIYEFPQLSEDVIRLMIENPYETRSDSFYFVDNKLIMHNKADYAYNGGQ

Target	log2 fold change [1]	log2 fold change [2]	log2 fold change [3]	log2 fold change [4]	log2 fold change [5]	log2 fold change [6]	log2 fold change [7]	log2 fold change [8]	log2 fold change [9]	log2 fold change [10]
VTA1 (UniProt Q9NP79)	-0.02	-0.001	-0.013	-0.009	-0.074	-0.12	-0.007	-0.041	0.012	0.068
TMEM263 (UniProt Q8WUH6)	0.083	0	0.026	-0.092	-0.303	-1.03 (active)	0.029	0.001	0.092	0.037
UGDH (UniProt O60701)	-0.019	0.03	-0.616 (active)	-0.046	-0.038	0.017	-0.043	-0.105	0.004	0.078
TRMT2A (UniProt Q8IZ69)	-0.028	0.005	-0.098	0.039	0.013	-0.146	0.034	0.085	0.018	-0.142
TYW1 (UniProt Q9NV66)	-0.031	-0.043	-0.096	0.044	0	0.03	-0.056	0.005	-0.074	0.051
WEE1 (UniProt P30291)	0.025	0.013	-1.1 (active)	0.037	-0.034	-0.019	0.296	0.066	0.05	0.263
UNC119B (UniProt A6NIH7)	0.113	0.08	0.028	0.014	–	0.272	0.088	0.126	-0.048	-0.047
UBIAD1 (UniProt Q9Y5Z9)	0.012	-0.009	-0.055	-0.032	–	-0.069	0.029	-0.104	-0.04	0.047
WARS1 (UniProt G3V277)	-0.005	-0.064	-0.184	–	–	-0.009	–	0.114	0.091	0.087
TTI2 (UniProt Q6NXR4)	-0.032	-0.006	0.005	0.033	-0.196	-0.079	0.032	0.016	-0.044	0.033
TSC2 (UniProt P49815)	-0.045	0.028	0.05	0.091	-0.001	0.103	0.056	0.085	–	0.105
VTI1B (UniProt Q9UEU0)	-0.074	0.027	-0.033	-0.081	0.08	-0.261 (active)	0.002	-0.057	-0.001	0.012
TRIM44 (UniProt Q96DX7)	0.031	0.018	0.067	-0.094	–	-0.06	0.061	-0.01	-0.007	-0.327 (active)
WDR75 (UniProt Q8IWA0)	-0.081	-0.026	-0.196	0.189	0.012	–	0.178	0.197	0.058	0.402
UTP3 (UniProt Q9NQZ2)	-0.053	0.072	0.031	0.021	0.062	-0.062	0.253	0.159	–	-0.571
TXNL4B (UniProt Q9NX01)	0.132	-0.065	-0.071	-0.057	–	-0.02	0.074	-0.053	0.026	0.067

Target	log2 fold change [1]	log2 fold change [2]	log2 fold change [3]	log2 fold change [4]	log2 fold change [5]	log2 fold change [6]	log2 fold change [7]	log2 fold change [8]	log2 fold change [9]	log2 fold change [10]
VPS37A (UniProt Q8NEZ2)	0.045	-0.011	-0.07	0.053	-0.025	-0.143	0.094	0.045	-0.047	-0.066
USP48 isoform 8 (UniProt Q86UV5)	-0.09	-0.071	-0.014	0.046	-0.207	-0.278	0.052	0.008	0.003	-0.101
TXNIP (UniProt Q9H3M7)	0.05	0.016	-0.053	0.13	0.072	-0.371	0.128	-0.083	-0.097	-0.42 (active)
TMEM106B (UniProt Q9NUM4)	0.056	0.029	0.043	–	0.043	-0.092	–	0.085	0.026	-0.027
TMEM184C (UniProt Q9NVA4)	0.105	-0.037	0.042	-0.033	0.088	–	0.042	-0.021	0.081	-0.005
VKORC1 (UniProt Q9BQB6)	-0.056	0.024	-0.033	-0.052	–	-0.306	-0.029	0.092	0.007	0.049
UBE3B (UniProt Q7Z3V4)	-0.182	-0.019	-0.068	-0.296	-0.154	–	0.001	0.239	-0.102	-0.188
VWA3B isoform 6 (UniProt Q502W6)	0.043	-0.069	0.013	-0.031	0	-0.407	-0.256	0.079	0.257	0.089
TMEM9B (UniProt Q9NQ34)	-0.019	0.038	-0.083	0.324 (active)	0.014	-0.082	-0.006	0.015	0.027	0.038
U2AF1L5 (UniProt P0DN76)	0.042	-0.032	-0.389	–	–	-0.19	–	0.014	-0.209	-0.067
TXNRD1 (UniProt Q16881)	0.064	-0.035	-0.062	-0.088	-0.049	-0.013	-0.03	-0.042	-0.011	0.077
TMEM223 (UniProt A0PJW6)	0.039	0.006	-0.101	-0.009	0.114	-0.063	0	-0.019	-0.087	0.042
XPO1 (UniProt O14980)	-0.013	-0.045	0.011	0.018	-0.196	-0.282 (active)	-0.04	-0.013	-0.001	-0.011
TRMT10A (UniProt Q8TBZ6)	0.056	-0.009	-0.065	-0.006	-0.107	-0.075	-0.01	0.042	0.02	0.066
TMEM208 (UniProt Q9BTX3)	0.04	-0.09	0.078	-0.145	-0.088	-0.412 (active)	0.046	0.081	-0.016	0.081
